Screening data deposited in PubChem BioAssay by National Center for Advancing Translational Sciences (NCATS).
Shown are actives, neighbours in structure and some others; about 8% of the full set was active somewhere.
KB-3-1 cytotox = KB-3-1 parental cell cytotoxicity; KB-3-1 viability, CellTiter-Glo ATP luminescence, 72 h; Potency, µM (series often up to 46.1 µM), usual class: cytotoxic; hit rate 1.4% among 400,000; also: nearly all actives have a fitted effect of over 60% in size
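Cytotoxicity in the drug-sensitive parental line KB-3-1 was scored as loss of CellTiter-Glo luminescence following 72 h incubation with compound. Values come from curve fitting of normalized concentration-response data.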
SW480 rerep = induces DNA re-replication in SW480 colon adenocarcinoma cells; hit rate 1.8% among 340,000; AID 624297; Potency, µM (titrated, usually from 46.1 µM), most hits filed as activators; SW480 DNA re-replication, Hoechst DNA content imaging, 48 h; also: nearly all actives have a fitted effect of over 55% in size
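Cells (250 per well) received 23 nL compound or DMSO by pin tool and were kept 48 hr at 37 C, 5% CO2. Nuclei were then stained with Hoechst for 40 min and scanned for DNA content.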
KB-V1 cytotox = KB-V1 MDR subline cytotoxicity; KB-V1 MDR cells viability, CellTiter-Glo, 72 h; AID 1347076; Potency, µM (doses to about 46.1 µM), most hits filed as cytotoxic; hit rate 3.4% among 400,000; also: nearly all actives have a fitted effect of over 60% in size
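Cytotoxicity via CellTiter-Glo luminescence after 72 h compound exposure at 37 degrees C. Cells: drug-selected KB-V1 line, DMEM phenol-red free plus 10% FBS. Compounds tested at multiple concentrations; normalized data fitted to concentration-effect curves.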
HT1080-NT tox = kills 2HG-producing HT-1080-NT fibrosarcoma cells; HT-1080-NT fibrosarcoma viability, CellTiter-Glo ATP luminescence, 48 h; Potency, µM (titrated, usually from 46.1 µM), hits mostly cytotoxic; hit rate 1.6% among 360,000; AID 686970;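 also: NT is the 2HG producing partner of a matched IDH1 knockdown line; nearly all actives have a fitted effect of over 55% in size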
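A 48-hour cytotoxicity screen used HT-1080-NT cells plated 2 hours before compound delivery. ATP-based CellTiter-Glo luminescence measured viability, normalized to DMSO and no-cell controls.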
MCF10A rereplic = induces DNA re-replication in MCF 10a normal breast cells | MCF 10A DNA re-replication, Hoechst nuclear intensity, 48 h | hit rate 2.9% among 350,000 | AID 624296 | Potency, µM (titrated, usually from 46.1 µM), hits mostly activators; also: nearly all actives have a fitted effect of over 50% in size
HT1080 IDH1KD tx = HT-1080 IDH1 knockdown cell toxicity (counter line) | HT-1080 IDH1 knockdown viability, ATP luminescence, 48 h | Potency, µM (highest dose often 46.1 µM), most hits filed as cytotoxic | hit rate 2% among 360,000 | AID 686971
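Luminescent ATP read-out (CellTiter-Glo, 10 min at room temperature) after 48 h compound exposure at 37 °C gave viability of IDH1-knockdown HT-1080 cells. Activity was normalised to DMSO and cell-free wells, then fitted as concentration-response curves.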
Hits are given with their value; [ ] = remark or other dose. Calls follow the shape of the dose curve; as a rule, active = well fitted curve in the direction sought with a large enough effect; inconclusive = small, poorly fitted or top-dose-only effect, or another doubt; inactive = no such curve, though single readings can be large; an effect the other way counts as inactive or inconclusive.

What do the screens show for `Cn1cnc2c1c(=O)[nH]c(=O)n2Cc1ccccc1`?
KB-3-1 cytotox: inactive; SW480 rerep: inactive; KB-V1 cytotox: inactive; HT1080-NT tox: inactive; MCF10A rereplic: inactive; HT1080 IDH1KD tx: inactive

Results for O=C(COc1cccnc1[N+](=O)[O-])Nc1cccc(S(=O)(=O)N2CCOCC2)c1 ?
KB-3-1 cytotox: inactive; SW480 rerep: inactive; KB-V1 cytotox: inactive; HT1080-NT tox: inactive; MCF10A rereplic: inactive; HT1080 IDH1KD tx: inactive

Results for O=C(Nc1cccc(C(F)(F)F)c1)c1cccnc1N1CCCC1 ?
KB-3-1 cytotox: inactive; SW480 rerep: inactive; KB-V1 cytotox: inactive; HT1080-NT tox: inactive; MCF10A rereplic: inactive; HT1080 IDH1KD tx: inactive

How did COc1ccc(/C=N/OC(=O)Nc2ccccc2OC)cc1 do in these assays?
KB-3-1 cytotox: 10.3µM; SW480 rerep: inconclusive; KB-V1 cytotox: 9.2µM; HT1080-NT tox: 9.2µM; MCF10A rereplic: 7.31µM; HT1080 IDH1KD tx: 5.8µM

What do the screens show for `Cc1ccc(C(=O)NCC(=O)N2CCc3ccccc3C2)cc1C`?
KB-3-1 cytotox: inactive; SW480 rerep: inactive; KB-V1 cytotox: inactive; HT1080-NT tox: inactive; MCF10A rereplic: inactive; HT1080 IDH1KD tx: inactive

How did CC1(C)c2ssc(=S)c2-c2ccccc2N1C(=O)CSC1=NCCS1 do in these assays?
KB-3-1 cytotox: inactive; SW480 rerep: inactive; KB-V1 cytotox: 16µM; HT1080-NT tox: inactive; MCF10A rereplic: inactive; HT1080 IDH1KD tx: inactive

How did CCCN(CC(=O)Nc1ccc(C)cc1Br)CC(=O)Nc1ccc(F)c(F)c1F do in these assays?
KB-3-1 cytotox: inactive; SW480 rerep: inactive; KB-V1 cytotox: 8.2µM; HT1080-NT tox: inactive; MCF10A rereplic: inconclusive; HT1080 IDH1KD tx: inactive

What do the screens show for `Cc1ccc(/C=N/NC(=O)CNC(=O)Cc2ccccc2)o1`?
KB-3-1 cytotox: inactive; SW480 rerep: inactive; KB-V1 cytotox: inactive; HT1080-NT tox: inactive; MCF10A rereplic: inactive; HT1080 IDH1KD tx: inactive

What do the screens show for `CN(C)CCN1CC(O)=C(c2nc3ccccc3s2)C1=N`?
KB-3-1 cytotox: inactive; SW480 rerep: inactive; KB-V1 cytotox: inactive; HT1080-NT tox: inactive; MCF10A rereplic: 18.4µM; HT1080 IDH1KD tx: inactive

What do the screens show for `CC(NC(=O)c1ccc(Cl)cc1)C(=O)NC1=NCCS1` (stereo unspecified)?
KB-3-1 cytotox: inactive; SW480 rerep: inactive; KB-V1 cytotox: inactive; HT1080-NT tox: inactive; MCF10A rereplic: inactive; HT1080 IDH1KD tx: inactive

What do the screens show for `O=C(NC(=S)Nc1c(Cl)cc(Cl)cc1Cl)c1ccccc1`?
KB-3-1 cytotox: inactive; KB-V1 cytotox: inconclusive; HT1080-NT tox: inactive; HT1080 IDH1KD tx: inactive

What do the screens show for `COc1ccc(-n2c(CCc3ccccc3)nnc2SCC(=O)c2ccc(Cl)cc2)cc1`?
KB-3-1 cytotox: inconclusive; SW480 rerep: inactive; KB-V1 cytotox: 5.8µM; HT1080-NT tox: inactive; MCF10A rereplic: inactive; HT1080 IDH1KD tx: inactive

What do the screens show for `Oc1cccc(C2c3[nH]c4ccccc4c3CCN2Cc2ccc3c(c2)CCO3)c1` (stereo unspecified)?
KB-3-1 cytotox: 20.6µM; SW480 rerep: inconclusive; KB-V1 cytotox: 18.4µM; HT1080-NT tox: 20.6µM; MCF10A rereplic: 16.4µM; HT1080 IDH1KD tx: 23.1µM

What do the screens show for `CCN(CC(=O)Nc1cc(Cl)ccc1C)C(=O)CSCc1c(C)noc1C`?
KB-3-1 cytotox: inactive; SW480 rerep: 6.51µM; KB-V1 cytotox: inactive; HT1080-NT tox: inactive; MCF10A rereplic: inactive; HT1080 IDH1KD tx: inactive

Results for COc1ccccc1CNC(=O)COC(=O)Cn1cnc2ccccc21 ?
KB-3-1 cytotox: inactive; SW480 rerep: inconclusive; KB-V1 cytotox: inactive; HT1080-NT tox: inactive; MCF10A rereplic: 0.82µM; HT1080 IDH1KD tx: inactive

Results for O=C(Nc1nccs1)C1Cc2ccccc2CN1S(=O)(=O)c1ccc(F)cc1 (stereo unspecified) ?
KB-3-1 cytotox: inactive; SW480 rerep: 4.11µM; KB-V1 cytotox: inactive; HT1080-NT tox: inactive; MCF10A rereplic: inactive[0.0737 µM]; HT1080 IDH1KD tx: inactive
